ELG1 repair inh – inhibitors of ELG1-dependent DNA repair in HEK293T cells; HEK293T ELG1-luciferase reporter, luminescence, 16 h; DNA damage induced by 5-fluorouridine; Potency, µM (series often up to 46.1 µM), inactives show at the top dose activity change, negative = inhibition, usual class: inhibitors; actives 2.3% (n = 330,000); AID 504467; further: potency means the concentration at half of the fitted maximal effect; nearly all actives have a fitted effect of over 55% in size
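Quantitative HTS, concentration-response format. 2,000 cells/well co-treated with 5-fluorouridine and compound, 16 hr in 5% CO2 at 37 °C; ONE-Glo luminescence read after 30 min.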
RORgamma inh – blocks mouse ROR gamma transcriptional activity; AID 2551; actives 5.4% (n = 310,000); Potency, µM (titrated, usually from 53.6 µM), inactives show at the top dose activity change, negative = inhibition, most hits filed as inhibitors; P51450; Drosophila S2 Gal4-RORgamma UAS-luciferase reporter, 20 h; further: potency means the concentration at half of the fitted maximal effect; nearly all actives have a fitted effect of over 60% in size
Target sequence (P51450 whole entry, looked up, the tested form may be a part): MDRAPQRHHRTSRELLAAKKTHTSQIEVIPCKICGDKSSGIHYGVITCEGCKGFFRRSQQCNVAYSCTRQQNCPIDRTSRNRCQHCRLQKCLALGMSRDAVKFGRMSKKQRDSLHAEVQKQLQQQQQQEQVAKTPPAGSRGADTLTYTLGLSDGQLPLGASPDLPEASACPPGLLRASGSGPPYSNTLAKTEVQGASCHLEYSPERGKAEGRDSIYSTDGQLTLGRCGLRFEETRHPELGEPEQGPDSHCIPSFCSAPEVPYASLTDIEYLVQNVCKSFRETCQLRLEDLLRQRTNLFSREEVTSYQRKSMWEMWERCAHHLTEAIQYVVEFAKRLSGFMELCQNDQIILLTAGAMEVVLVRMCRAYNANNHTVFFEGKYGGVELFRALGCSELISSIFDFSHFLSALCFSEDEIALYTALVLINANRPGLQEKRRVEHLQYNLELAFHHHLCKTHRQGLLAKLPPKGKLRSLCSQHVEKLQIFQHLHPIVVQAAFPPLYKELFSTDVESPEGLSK
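Stably transfected Drosophila Schneider cells are the test system, with ROR gamma fused to Gal4 and luciferase under UAS control; luminescence is read after 20 hr of 700 uM copper sulfate induction at ambient temperature.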
TDP1 cell CPT – DT40-hTDP1 cell growth loss with CPT; chicken DT40 Tdp1-/-;hTDP1 cells + 20 nM CPT, ATP luminescence, 48 h; Potency, µM (doses to about 46.2 µM), without a hit: at the top dose activity change, negative = growth inhibition, most hits filed as inhibitors; actives 12% (n = 420,000); further: potency means the concentration at half of the fitted maximal effect; nearly all actives have a fitted effect of over 55% in size
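Chicken DT40 Tdp1-/- cells complemented with human TDP1, 400 cells/well, exposed to compounds plus 20 nM camptothecin for at least 48 h at 37 C; viability read as ATP content by CellTiter-Glo luminescence.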
VP16 counter – inhibits Gal4-VP16 luciferase reporter, ROR gamma counter-screen; actives 3.5% (n = 310,000); Drosophila S2 Gal4-VP16 UAS-luciferase, luminescence, 20 h; AID 2546; Potency, µM (highest dose often 53.6 µM), for the others: at the highest dose activity, negative = inhibition, actives largely listed as inhibitors;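 further: Gal4-VP16 expression switched on by copper sulfate through the metallothionein promoter; potency means the concentration at half of the fitted maximal effect; nearly all actives have a fitted effect of over 50% in size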
DT40 TDP1 no CPT – qHTS for Inhibitors of human tyrosyl-DNA phosphodiesterase 1 (TDP1): qHTS in cells in absence of CPT; DT40 Tdp1-/- hTDP1 cells, no CPT, ATP luminescence, 48 h; Potency, µM (doses to about 46.2 µM), without a hit: at the top dose activity change, negative = growth inhibition, most hits filed as inhibitors; actives 15% (n = 420,000); further: potency means the concentration at half of the fitted maximal effect; nearly all actives have a fitted effect of over 55% in size
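Chicken DT40 Tdp1-/- cells complemented with human TDP1, screened without camptothecin (DMSO vehicle only), 400 cells/well. Compounds pin-transferred, cells incubated at 37 °C for at least 48 hr. Growth read as ATP-dependent luminescence (CellTiter-Glo, 30 min at RT).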
IL-1B inflam inh – inhibitors of inflammasome signaling (IL-1 beta secretion); activity change, % at 57.5 µM; actives 4.7% (n = 360,000); AID 743279; THP-1 LPS/ATP IL-1B secretion, AlphaLISA, 16 h; hits give low values; in the data active means activity change below about -50%; inconclusive means mostly about -30% to -49%
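Secreted IL-1B measured by AlphaLISA bead assay after 16 h compound exposure of THP-1 cells; compounds (final up to 57.5 uM) added 1 h before LPS (250 ng/mL) and ATP (1.25 mM) stimulation; lower signal means less secretion.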
An asterisk follows results filed as active; ? = inconclusive; . = no result given; [ ] = another dose, or the depositor's remark. The list is not random: actives were taken first. Their share in the collection is about 21%. Unless noted, the call rests on the fitted dose curve; in most records, active means well fitted curve in the direction sought with a large enough effect; inconclusive means small, poorly fitted or top-dose-only effect, or another doubt; inactive means no such curve, though single readings can be large; an effect the other way counts as inactive or inconclusive. On the % scale 0 is the no-effect control and ±100 the full control effect.

SMILES	ELG1 repair inh	RORgamma inh	TDP1 cell CPT	VP16 counter	DT40 TDP1 no CPT	IL-1B inflam inh
CC(C)NC(=O)/C(C#N)=C/c1cccc(NC(=O)c2ccccc2Cl)c1	?	?	?	?	14.6µM*	-103.9*
Nc1nonc1-c1nc2ccccc2n1Cc1ccc(Br)cc1	.	.	-20.4%	.	-16.3%	.
c1cncc(-c2nn3c(Cn4cnc5ccccc54)nnc3s2)c1	12.7%	?	?	-16.6%	?	?
CC1(C)C(C(=O)O)N2C(=O)CC2S1(=O)=O (stereo not drawn)	.	-5.1%	.	-4.3%	.	.
Cc1coc2c(C)c3oc(=O)c(CCC(=O)N[C@H](C(=O)O)C(C)C)c(C)c3cc12	.	.	8.5%	.	-13.5%	-0.7
Nc1nc(-c2ccc3ccccc3c2)cs1	?	-1.9%	6.8%	?	-28.8%	-67.5*
CCc1ccc2[nH]c(=O)c(CN(Cc3ccco3)Cc3nnnn3Cc3ccco3)cc2c1	.	.	?	.	12.6µM*	.
CC1(C)CCc2cc(-c3ccnc(=S)[nH]3)ccc2O1	?	1.78µM*	?	3.16µM*	?	6.2
O=C(CCC(=O)N1CCSc2ccccc21)NCc1ccccc1	20.5%	18.4%	?	-2.1%	-9.3%	-12.3
O=C(O)c1ccccc1-c1nc2cc(Cl)ccc2c(=O)n1O	17.7%	8.2%	14.0%	2.3%	-5.9%	4.5
OC(COc1ccc2ccccc2c1Br)Cn1ccnc1 (stereo not drawn)	-17.9%	35.3%	?	-4.2%	20.6µM*	-24.8
O=C(c1cccs1)N1C[C@@H](O)[C@H](n2cc(-c3ccc(F)cc3)nn2)C[C@@H]1c1ccc(Cl)cc1	.	.	?	.	23.1µM*	-18.1
CC(=O)Nc1c(C)nn(-c2ccccc2)c1N1CCC(C(=O)NCc2ccc(Cl)cc2)CC1	.	.	-23.3%	.	-8.3%	.
NC1=C(Br)C(=O)c2ncccc2C1=O	.	.	0.651µM*	.	1.64µM*	-97.6*
COc1ccccc1C(=O)C1CCCN(C(=O)c2ccc(Cl)cc2)C1 (stereo not drawn)	.	.	?	.	16.4µM*	10.4
COC(=O)c1sccc1NC(=S)Nc1ccc(OC)cc1	16.2%	6.31µM*	-4.9%	14.1µM*	-8.3%	-7.4
Cc1ccc(S(=O)(=O)NCc2ccccc2)cc1C(=O)N1CC(C)CC(C)C1 (stereo not drawn)	-18.2%	.	?	.	18.4µM*	6.5
Cc1cccc(C)c1Nc1c(-c2ccsc2)nc2ccc(Cl)cn12	.	.	?	.	7.31µM*	.
CCOc1ccc(-c2nnc(SCC(=O)Nc3cc(C)on3)o2)cc1	?	?	8.2µM*	-23.3%	?	0.0
COc1ccc2c(c1)CC/C(=C\c1ccc(OC)c(Cn3nc(C)cc3C)c1)C2=O	?	?	16.4µM*	-28.3%	18.4µM*	13.1
O=C(c1ccccc1Cc1ccccc1)N1CCN(S(=O)(=O)c2ccccc2)CC1	-2.5%	16.4%	-28.0%	8.3%	-28.3%	-25.1
COc1ccccc1N(Cc1cc(=O)[nH]c2ccccc12)C(=O)c1cccc([N+](=O)[O-])c1	-8.7%	9.0%	20.6µM*	5.9%	?	-17.9
CCc1ccc(CN2CCCC(C(=O)Nc3ccccc3-c3ccc(OC)cc3)C2)o1 (stereo not drawn)	0.8%	14.5%	?	0.4%	?	35.5
O=c1c(-c2cccs2)nc2cnc(N3CCOCC3)nc2n1CCc1ccccc1	.	-24.2%	1.7%	-5.9%	21.9%	.
CCOc1ccc(C(=O)NCC(=O)OCC(=O)N(C)CC(=O)Nc2ccccc2CC)cc1OCC	.	.	-14.5%	.	?	20.8
SMILES	ELG1 repair inh	RORgamma inh	TDP1 cell CPT	VP16 counter	DT40 TDP1 no CPT	IL-1B inflam inh
Cc1ccc(C)c(CN2C(=O)CSc3ccc(C(=O)NCc4ccc(F)cc4)cc32)c1	.	.	16.4µM*	.	?	.
Cc1ncc(C)c2c([N+](=O)[O-])cccc12	.	.	-7.7%	.	23.1µM*	?
Cc1cc(Cl)ccc1OCCCC(=O)NNC(=O)c1ccccc1O	?	.	?	.	23.1µM*	63.2
CCN1C(=O)[C@H]2[C@H]3[C@H](O)[C@H](O)C/C(=N/O[C@@H](C)CN4CCCc5nc(C)c(C)cc54)[C@@H]3CC[C@@H]2C1=O	.	-9.3%[10 µM]	.	-4.5%[10 µM]	.	.
CC1=C(C(=O)N(C)C)CC(CC(=O)NC2CCCC2)C(=O)N1Cc1ccc(F)cc1 (stereo not drawn)	.	.	1.2%	.	-23.9%	1.7
O=C(Nc1nc(OCCN2CCCC2=O)cnc1/C=C\c1ccccc1)c1cc2ccccc2s1	.	.	29.1µM*	.	?	-19.3
CCn1cc(C(=O)OCC(=O)Nc2ccc(C)c(Cl)c2)c(=O)c2ccc(C)nc21	.	.	-21.3%	.	-5.5%	.
COc1ccc2oc(=O)c(C(=O)Nc3ccccc3O)cc2c1	?	8.91µM*	2.1%	?	?	-9.1
CCOC(=O)C1=C(CN2CCN(c3cc(C)ccc3C)CC2)NC(=O)NC1c1ccccc1 (stereo not drawn)	.	.	?	.	18.4µM*	.
